CYP2C9 act = CYP2C9 (human) activation; P11712; recombinant CYP2C9, luciferin-H conversion, luminescence; stronger effect = higher value; factor 1 = untreated enzyme, 0 = blocked; activation factor at 5 µM; actives 1.4% (n = 96,000);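 active = activation factor of 2 or more for CYP2C9 at a 5 µM dose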;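 note: 0 = sulfaphenazole-blocked wells and 1 = vehicle-only wells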
CYP2C19 inhib = inhibitors of human CYP2C19; inhibition, % at 5 µM; actives 21% (n = 96,000); CYP2C19 Supersomes, luciferin-H EGE luminescence, 30 min;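 active = CYP2C19 inhibition above a set limit at 5 µM in the primary screen, cut at about 50% in these data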;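 note: plate controls were negative control wells for no effect and 2.5 mM tranylcypromine positive control for full effect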
Target sequence (P33261 whole entry, looked up): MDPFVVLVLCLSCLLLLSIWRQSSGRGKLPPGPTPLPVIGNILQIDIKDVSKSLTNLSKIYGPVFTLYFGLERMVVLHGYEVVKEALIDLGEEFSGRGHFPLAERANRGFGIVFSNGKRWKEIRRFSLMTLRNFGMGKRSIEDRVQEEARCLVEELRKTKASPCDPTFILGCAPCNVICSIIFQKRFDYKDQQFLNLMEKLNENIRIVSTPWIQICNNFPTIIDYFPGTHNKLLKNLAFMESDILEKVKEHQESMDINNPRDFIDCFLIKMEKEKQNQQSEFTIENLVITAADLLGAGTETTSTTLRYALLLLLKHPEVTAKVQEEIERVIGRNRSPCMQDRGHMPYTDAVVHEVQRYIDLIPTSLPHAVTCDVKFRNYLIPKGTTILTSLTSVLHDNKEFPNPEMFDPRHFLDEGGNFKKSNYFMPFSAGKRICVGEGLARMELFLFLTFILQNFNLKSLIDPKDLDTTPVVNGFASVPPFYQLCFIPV
CYP2C9 inh = inhibitors of human CYP2C9 | P11712 | CYP2C9 Supersomes, luciferin-H conversion, luminescence | inhibition, % at 5 µM | actives 20% (n = 96,000);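 active = blocking of liver enzyme CYP2C9 beyond about 50% at 5 µM, limit read from the data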
sEH activator = increases human soluble epoxide hydrolase activity; P34913; purified human sEH enzymatic activity, activator screen; activation, % at 2 µM; actives 0.04% (n = 91,000); AID 717; in the data active = activation above about 37%
CYP2C19 activ = cytochrome P450 2C19 (human) activation; AID 1025; activation factor at 5 µM; 96,000 tested, under 10 active; recombinant CYP2C19, luciferin-H EGE luminescence; stronger effect = higher value; 0 = fully inhibited enzyme, 1 = untreated enzyme;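 active = activation factor of at least 2 at 5 µM in the primary screen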;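 note: 0 = wells with 2.5 mM tranylcypromine and 1 = vehicle-only wells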
sEH inhibitor = inhibitors of human soluble epoxide hydrolase; P34913; inhibition, % at 2 µM; actives 0.34% (n = 91,000); recombinant human sEH enzymatic activity assay; in the data active = inhibition above about 80%
Numbers without * were called inactive; / = not tested or not shown. An excerpt weighted towards active compounds, which were near 27% of everything screened.

SMILES | CYP2C9 act | CYP2C19 inhib | CYP2C9 inh | sEH activator | CYP2C19 activ | sEH inhibitor
Cc1ccc(C(=O)OCCN2CCN(c3ncc(C(F)(F)F)cc3Cl)CC2)cc1 | 0.7 | 18.1 | 25.8 | -27.7 | 0.8 | 27.0
CCOC(=O)c1c(CN2CCN(CCO)CC2)n(C)c2cc(Br)c(OC)cc12 | 0.2 | 8.8 | 79.1* | / | 0.9 | /
NC(=O)c1cc(S(=O)(=O)NC2CCCCC2)co1 | 0.9 | 21.0 | 6.7 | / | 0.8 | /
O=C(Nc1ccc(Br)cc1)c1ccc(CSC2=NCCS2)cc1 | 0.6 | 18.8 | 35.4 | -56.1 | 0.8 | 57.9
CCOc1ccc(S(=O)(=O)NCC(=O)N(C)Cc2cccnc2)cc1 | 1 | 28.7 | -2.0 | 2.1 | 0.7 | -0.7
Cc1cccc(CCNS(=O)(=O)c2ccc(S(=O)(=O)N3CCCCC3)cc2)c1 | 0.7 | -5.9 | 32.0 | -14.8 | 1.1 | 13.1
Cc1ccc(P(=Nc2ccccc2)(N2CCOCC2)N2CCOCC2)o1 | 0.8 | 4.5 | 22.9 | -1.8 | 1 | -1.4
CCc1ccc2[nH]c(=O)c(CN(CCCN3CCOCC3)C(=O)Nc3cccc(Cl)c3)cc2c1 | 0.8 | 31.5 | 23.1 | 5.7 | 0.7 | -9.1
CCOc1ccc(CCN2C(=O)C3C4C=CC(C4)C3C2=O)cc1OCC (stereo not drawn) | 0.9 | 52.8* | 8.8 | -2.0 | 0.5 | 1.0
COc1ccc(-c2c[n+]3c4n2CCCCC4=C(c2ccccc2)C3)cc1 | 1 | -10.8 | -0.9 | 8.1 | 1.1 | -8.7
Cc1ccc(C(=O)NCc2ccco2)cc1S(=O)(=O)Nc1cccc(C)c1C | 1.2 | -38.6 | -17.3 | -2.4 | 1.4 | -1.1
Cn1nc(-c2ccc(Cl)cc2)c2cc(C(=O)NCCCN3CCOCC3)sc21 | 0.4 | 28.9 | 57.7* | 6.8 | 0.7 | -6.1
CN1C(=O)/C(=C/c2ccccc2OCc2cccc(F)c2)NC1=S | 0.3 | -2.5 | 65.3* | 4.7 | 1 | -5.8
Clc1ccc(OCCn2ccnc2)c2ccccc12 | 0.1 | 96.6* | 90.8* | -3.1 | 0 | 5.9
COC(=O)c1nn(-c2ccccc2)ccc1=O | 1 | 5.1 | 4.7 | -11.3 | 0.9 | 9.6
CCN=C1SC(C(=O)NCCc2ccccc2)CC(=O)N1CC (stereo not drawn) | 1.3 | 64.2* | -28.6 | -1.7 | 0.4 | 1.7
CS(=O)(=O)N(Cc1ccccc1)c1ccc(C(=O)NCc2ccccc2)cc1 | 0.5 | 62.1* | 53.4* | -4.2 | 0.4 | 6.0
c1cncc(-c2nc(-c3ccc4c(c3)OCO4)cs2)c1 | 0.6 | 69.3* | 36.7 | -4.0 | 0.3 | 6.2
Nc1c(S(=O)(=O)c2cccc(Cl)c2)c2nc3ccccc3nc2n1/N=C/c1ccc(O)c(O)c1 | 0.9 | -13.2 | 7.8 | -1.5 | 1.1 | 3.5
COc1ccc(CCn2nnc(-c3ccc(NC(C)=O)c(Cl)c3)n2)cc1 | / | / | / | -11.3 | / | 11.6
O=C(CN(Cc1cccs1)C(=O)CNS(=O)(=O)c1ccc(F)cc1)NCc1ccco1 | 0.8 | 58.2* | 21.5 | 9.3 | 0.4 | -12.4
O=C(CN1CCN(c2ccccn2)CC1)Nc1ccc2ccccc2c1 | 0.4 | 27.8 | 55.3* | / | 0.7 | /
COc1ccc(-c2noc(Cc3ccc(Cl)cc3)n2)cc1OC | 0.6 | 12.9 | 38.8 | 0.0 | 0.9 | -0.9
OC1C[N+]2(CCCCC2)C1 | 1 | -9.6 | -4.5 | 9.5 | 1.1 | -14.3
COc1ccc(OC)c(-c2cc(C(=O)N3CCN(c4ncccn4)CC3)c3ccccc3n2)c1 | 0.1 | 65.0* | 89.4* | 2.9 | 0.3 | -4.0
SMILES | CYP2C9 act | CYP2C19 inhib | CYP2C9 inh | sEH activator | CYP2C19 activ | sEH inhibitor
CC(C)N1C(=O)CC2(CC[N+](C)(CCOC(=O)C(c3ccccc3)c3ccccc3)CC2)C1=O (stereo not drawn) | 1.1 | 11.0 | -5.1 | -2.6 | 0.9 | 4.7
Cc1cc(NC(=O)CSc2nnc(-c3ccc4c(c3)OCCO4)o2)no1 | 0.6 | 48.6 | 40.6 | -9.0 | 0.5 | 12.1
O=C(NCCN1CCCC1)c1cc(-c2ccncc2)nc2ccc(S(=O)(=O)N3CCOCC3)cc12 | 0.7 | 40.0 | 32.0 | / | 0.6 | /
Cc1cccc(N2CCN(c3nnnn3-c3ccccc3)CC2C)c1 (stereo not drawn) | 0.1 | 100.0* | 88.4* | 0.9 | 0 | 0.7
CC(C)CCOc1ccc(Cl)cc1CN1CCOCC1 | 0.7 | 55.9* | 34.7 | -1.6 | 0.4 | 3.5
CC(C)(C)OC(=O)N1CCC(c2cc(=O)n3[nH]c(-c4ccc(Cl)cc4)cc3n2)CC1 | 1.2 | -8.8 | -19.7 | 5.0 | 1.1 | -5.8
COC(=O)c1cc(OC)c(OC)cc1NC(=S)N1CCCCC1 | 0.9 | 50.1* | 6.8 | 0.8 | 0.5 | -1.4
Nc1c(C(=O)c2ccccc2)sc2snc(SCC(=O)c3ccccc3)c12 | 0.2 | 26.3 | 83.2* | 4.2 | 0.7 | -4.1
Cc1cc(NS(=O)(=O)c2ccccc2)cc(Cl)c1O | 1.7 | 100.1* | -73.9 | / | 0 | /
COc1cccc(CNCCNC(=O)c2ccco2)c1OC | 1 | 0.7 | 3.2 | -4.6 | 1 | 2.9
Cc1cccc(CSC2=NCCN2C(=O)c2ccc(Br)o2)c1 | 0.7 | 72.9* | 25.2 | 7.1 | 0.3 | -8.8
CC(C)CNS(=O)(=O)c1ccc(OCC(=O)NCC2CCCO2)c(Cl)c1 (stereo not drawn) | / | / | / | -23.4 | / | 25.0
O=C(CCn1c(=O)c2ccccc2n(Cc2ccccc2)c1=O)NCc1ccc2c(c1)OCO2 | 0.7 | 51.6* | 33.7 | -12.1 | 0.5 | 9.6
COC(=O)c1ccccc1NC(=S)NC(=O)c1ccccc1 | 0.8 | 56.1* | 25.0 | 1.3 | 0.4 | 1.6
Cc1ccc(S(=O)(=O)N2CCOCC2)cc1C(=O)NCc1ccco1 | 1 | 11.6 | 0.7 | 3.5 | 0.9 | -4.0
Cc1ccc2[nH]cc(C(=O)CN3CCN(c4ccccn4)CC3)c2c1 | 0.2 | 87.0* | 83.7* | -1.8 | 0.1 | 0.5
C=CCOC(=O)C1=C(C)OC(N)=C(C#N)C1c1ccc2c(c1)OCO2 (stereo not drawn) | 0 | 100.0* | 97.7* | -18.7 | 0 | 22.8
Cc1c(Cl)cnc(NC(=O)COC(=O)CCS(=O)(=O)c2ccccc2)c1Cl | 1 | 11.7 | 4.9 | -5.0 | 0.9 | 3.5
O=C(Nc1ccc2c(c1)OCCO2)C1CCCN(S(=O)(=O)c2cnc[nH]2)C1 (stereo not drawn) | 0.4 | 14.2 | 62.2* | -21.1 | 0.9 | 21.1
COC(=O)C1=C(C(=O)OC)SC2(S1)C(C(=O)OC)=C(C(=O)OC)SC1=C2c2cc(C)cc(C)c2NC1(C)C | 0.2 | 67.3* | 78.6* | -7.4 | 0.3 | 9.3
O=C(Cn1cc2c(n1)CCCC2)NCCCN1CCN(c2ccccc2F)CC1 | 1.1 | 20.1 | -6.8 | 1.1 | 0.8 | 1.2
Cc1ccc(S(=O)(=O)NCCOCCNS(=O)(=O)c2ccc(C)cc2)cc1 | 2* | 68.0* | -100.6 | 9.9 | 0.3 | -8.2
Cn1nnnc1SCCNCc1ccncc1 | 0.6 | 43.8 | 38.7 | 9.9 | 0.6 | -11.8
COc1ccc(-n2c3c(cc(C(=O)Nc4ccc5c(c4)C(=O)NC5=O)c2=O)C(=O)CCC3)cc1 | / | / | / | -6.5 | / | 4.7
CCOc1ccc(-c2nnn(CC(=O)NCc3ccc(F)cc3)n2)cc1OCC | 0.7 | 64.6* | 34.8 | -3.1 | 0.4 | 2.6
COc1ccc(OC)c(C2SCCN2S(=O)(=O)c2cccc(C(F)(F)F)c2)c1 (stereo not drawn) | 0.5 | 90.7* | 53.4* | -7.0 | 0.1 | 6.7

Source: PubChem
